Only some compounds are listed: those with a hit (about 3.3% of all), similar ones and a draw of the others.
ERb SRC1 inh: blocks coactivator binding to human estrogen receptor beta | Q92731 | TR-FRET ER-beta LBD / SRC1-Cy5 peptide binding; receptor agonist-loaded with 1 µM estradiol | inhibition, % at 25.6 µM | hit rate 1.3% among 86,000;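 active means compounds whose percent inhibition of the receptor-coactivator binding signal exceeds about 50% in the single-dose screen, limit read from the data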
Smad3 inh: inhibitors of human Smad3 transcription factor binding. P84022. TR-FRET Smad3/Dy647-FoxH1 peptide binding, europium anti-His. inhibition, % at 25 µM. hit rate 0.29% among 88,000. AID 630;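 active means compounds that reduce the energy-transfer binding signal between the protein and its labelled peptide by more than half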
Target sequence (P84022 whole entry, looked up): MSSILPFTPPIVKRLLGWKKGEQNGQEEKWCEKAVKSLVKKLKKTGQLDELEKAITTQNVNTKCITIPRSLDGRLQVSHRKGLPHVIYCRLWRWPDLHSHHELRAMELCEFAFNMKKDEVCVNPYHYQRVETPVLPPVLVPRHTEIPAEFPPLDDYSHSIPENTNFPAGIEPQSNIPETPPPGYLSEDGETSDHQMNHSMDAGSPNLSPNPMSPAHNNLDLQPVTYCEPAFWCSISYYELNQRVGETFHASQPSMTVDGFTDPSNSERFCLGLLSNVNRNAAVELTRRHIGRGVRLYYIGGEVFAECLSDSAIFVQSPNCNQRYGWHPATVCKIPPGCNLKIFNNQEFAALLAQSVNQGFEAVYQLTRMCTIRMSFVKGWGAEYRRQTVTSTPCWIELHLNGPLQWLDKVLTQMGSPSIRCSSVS
ERa SRC1 pot: ER-alpha (human) coactivator binding potentiation. P03372. TR-FRET ERalpha-LBD/SRC-Cy5 coactivator binding, 2 h; 100 = basal binding, no effect. coactivator binding (% of control), % at 25.6 µM. hit rate 1.3% among 86,000. AID 639; in the data active means activity above about 200%;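 further: binding measured in presence of low estradiol as agonist stimulus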
ERa SRC1 inh: ER-alpha (human) coactivator binding inhibition; TR-FRET ER-alpha LBD / SRC-1 peptide, estradiol-bound; hit rate 1.7% among 86,000; AID 629; P03372; inhibition, % at 25.6 µM; in the data active means inhibition above about 50%
FAK inh: inhibitors of human focal adhesion kinase; biochemical FAK kinase activity assay; inhibition, %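 (tested at 7 µM)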; hit rate 0.84% among 97,000; in the data active means inhibition above about 19%
Numbers stand for hits; [ ] = dose if it differs, or a comment.

How did CCOC(=O)C1=NN(C(=O)Nc2cccc(C(F)(F)F)c2)C2C(=O)N(c3cccc(C(F)(F)F)c3)C(=O)C12 (stereo not given) do in these assays?
FAK inh: inactive

How did C(=C/c1ccnc2nc(SC/C=C/c3ccccc3)nn12)/c1ccccc1 do in these assays?
FAK inh: inactive

Results for Cc1ccnc(SCCn2c(Br)nc3c2c(=O)n(C)c(=O)n3C)n1 ?
ERb SRC1 inh: inactive; Smad3 inh: inactive; ERa SRC1 pot: inactive; ERa SRC1 inh: inactive

How did c1ccc(-c2noc(-c3cccnc3)n2)nc1 do in these assays?
ERb SRC1 inh: inactive; Smad3 inh: inactive; ERa SRC1 pot: inactive; ERa SRC1 inh: inactive; FAK inh: inactive

How did Cc1occc1C(=O)NCc1ccc2c(c1)OCO2 do in these assays?
ERb SRC1 inh: inactive; Smad3 inh: inactive; ERa SRC1 pot: inactive; ERa SRC1 inh: inactive; FAK inh: inactive

What do the screens show for `CC(C)NCC[C@@H](O)c1cc2ccccc2o1`?
Smad3 inh: inactive

What do the screens show for `Cc1ccc2[nH]c(=O)c(C3C(C#N)=C(N)Oc4c3ccc3cccnc43)cc2c1` (stereo not given)?
ERb SRC1 inh: 61; Smad3 inh: inactive; ERa SRC1 pot: inactive; ERa SRC1 inh: 79; FAK inh: inactive

How did Cc1ccc(OCc2ccc(C(=O)N3CCOCC3)cc2)cc1C do in these assays?
ERb SRC1 inh: inactive; Smad3 inh: inactive; ERa SRC1 pot: inactive; ERa SRC1 inh: inactive; FAK inh: inactive

Results for COC(=O)Cn1c(=O)cnc2ccccc21 ?
ERb SRC1 inh: inactive; Smad3 inh: inactive; ERa SRC1 pot: inactive; ERa SRC1 inh: inactive

How did COC(=O)c1ccc(S(=O)(=O)N2C3CCC2CC(NC(=O)NC2CCCCC2)C3)cc1 (stereo not given) do in these assays?
ERb SRC1 inh: 58[fluorescence artefact?]; Smad3 inh: inactive; ERa SRC1 pot: inactive; ERa SRC1 inh: inactive; FAK inh: inactive

What do the screens show for `CCCSc1nc(N)c(C#N)c(-c2ccc(C)cc2)c1C#N`?
FAK inh: inactive

What do the screens show for `OC1(C(O)(c2ccc(-c3ccccc3)cc2)c2ccc(-c3ccccc3)cc2)CCCCC1`?
Smad3 inh: inactive

Results for COc1ccc(C[C@@H]2C(=O)N[C@H](C)C(=O)N(C)[C@@H]3Cc4ccc(cc4)Oc4cc(ccc4O)C[C@@H](C(=O)N[C@@H](C)C(=O)N[C@H](C)C(=O)N2C)N(C)C3=O)cc1 ?
Smad3 inh: inactive

What do the screens show for `CCCCNN`?
Smad3 inh: inactive

How did O=C(c1cc2sccc2n1Cc1ccccc1)N1CCCc2ccccc21 do in these assays?
ERb SRC1 inh: inactive; Smad3 inh: inactive; ERa SRC1 pot: inactive; ERa SRC1 inh: inactive; FAK inh: inactive

What do the screens show for `O=C(NCc1ccco1)c1cnn2c(C(F)(F)F)cc(-c3ccccc3)nc12`?
ERb SRC1 inh: inactive; Smad3 inh: inactive; ERa SRC1 pot: inactive; ERa SRC1 inh: inactive; FAK inh: inactive

How did N#Cc1ccccc1Cn1c(=O)n(Cc2ccc(C(=O)NCc3ccco3)cc2)c(=O)c2ccccc21 do in these assays?
ERb SRC1 inh: inactive; Smad3 inh: inactive; ERa SRC1 pot: inactive; ERa SRC1 inh: 82[fluorescence artefact?]

What do the screens show for `COC(=O)[C@@H]1C(O)[C@H](C(=O)OC)[C@@H](C)N(C)[C@H]1C` (stereo not given in full)?
Smad3 inh: inactive

How did CCN(Cc1ccccc1)C(c1cc2ccc(C)cc2[nH]c1=O)c1nnnn1CCOC (stereo not given) do in these assays?
ERb SRC1 inh: inactive; Smad3 inh: inactive; ERa SRC1 pot: inactive; ERa SRC1 inh: inactive; FAK inh: inactive

Results for O=C(CNC(=O)c1ccco1)OCc1ccc(Cl)cc1 ?
ERb SRC1 inh: 59.8; Smad3 inh: inactive; ERa SRC1 pot: inactive; ERa SRC1 inh: inactive; FAK inh: inactive

What do the screens show for `COc1ccc(-c2cc(C(=O)Nc3cc(C)nn3-c3ccccc3)no2)cc1`?
ERb SRC1 inh: inactive; Smad3 inh: inactive; ERa SRC1 pot: inactive; ERa SRC1 inh: inactive; FAK inh: inactive

What do the screens show for `CCCc1cc(=O)oc2cc(OCC(=O)Nc3ccc4c(c3)OCCO4)ccc12`?
ERb SRC1 inh: inactive; Smad3 inh: inactive; ERa SRC1 pot: 216[fluorescence artefact?]; ERa SRC1 inh: inactive; FAK inh: inactive

What do the screens show for `N#Cc1ccc(NC(=O)c2sc3cc(C(F)(F)F)cnc3c2-c2cccs2)cc1`?
ERb SRC1 inh: inactive; Smad3 inh: inactive; ERa SRC1 pot: 330[fluorescence artefact?]; ERa SRC1 inh: inactive; FAK inh: inactive

Results for CCOC(=O)C1=C(C)OC(N)=C(C#N)C1C1CCCCC1 (stereo not given) ?
ERb SRC1 inh: inactive; Smad3 inh: inactive; ERa SRC1 pot: inactive; ERa SRC1 inh: inactive

Results for Cc1cc2cc(CNC(=O)c3ccc(S(=O)(=O)N4CCCC4)cc3)ccc2n1C ?
ERb SRC1 inh: inactive; Smad3 inh: inactive; ERa SRC1 pot: 293[fluorescence artefact?]; ERa SRC1 inh: inactive; FAK inh: inactive

What do the screens show for `Cn1c(C[C@@H](O)c2nc3ccccc3n2C)nc2ccccc21`?
Smad3 inh: inactive

Results for COc1ccc2c(c1)CC/C(=C\c1ccc(OC)c(Cn3nc(C)cc3C)c1)C2=O ?
ERb SRC1 inh: inactive; Smad3 inh: inactive; ERa SRC1 pot: inactive; ERa SRC1 inh: 52; FAK inh: inactive

How did CCOc1ccc(/C=c2\sc3nc(-c4ccco4)nn3c2=O)cc1OCC do in these assays?
ERb SRC1 inh: inactive; Smad3 inh: inactive; ERa SRC1 pot: inactive; ERa SRC1 inh: 55; FAK inh: inactive

What do the screens show for `CCOc1cc(N2CCOCC2)c(OCC)cc1NC1=NCCCCC1`?
ERb SRC1 inh: 69.8[fluorescence artefact?]; Smad3 inh: inactive; ERa SRC1 pot: inactive; ERa SRC1 inh: inactive; FAK inh: inactive

How did NCCOc1ccccn1 do in these assays?
Smad3 inh: inactive

What do the screens show for `CCCN1C2=C(C(=O)CCC2)C(c2ccc(F)cc2)C2=C1c1ccccc1C2=O` (stereo not given)?
ERb SRC1 inh: inactive; Smad3 inh: inactive; ERa SRC1 pot: inactive; ERa SRC1 inh: inactive; FAK inh: inactive

How did Cc1nn(C)c(C)c1CN(C)C(=O)c1cc2n(n1)C(C(F)(F)F)CC(c1cccs1)N2 (stereo not given) do in these assays?
ERb SRC1 inh: inactive; Smad3 inh: 54[fluorescence artefact?]; ERa SRC1 pot: inactive; ERa SRC1 inh: inactive; FAK inh: inactive

How did Cn1nnnc1SCC(=O)N(C1CCCCC1)C1CCCCC1 do in these assays?
ERb SRC1 inh: 51[fluorescence artefact?]; Smad3 inh: inactive; ERa SRC1 pot: inactive; ERa SRC1 inh: inactive; FAK inh: inactive

Results for CCN1CCN(Cc2ccc(NC(=O)Nc3ccccc3Cl)cc2)CC1 ?
ERb SRC1 inh: inactive; Smad3 inh: inactive; ERa SRC1 pot: 260.8; ERa SRC1 inh: inactive

Results for CCOC(=O)C(CC)(CCC(=O)O)c1csc(N)n1 (stereo not given) ?
ERb SRC1 inh: inactive; Smad3 inh: inactive; ERa SRC1 pot: inactive; ERa SRC1 inh: inactive; FAK inh: inactive

What do the screens show for `COc1cc(C(=O)Nc2nc3ccc4nc(C)sc4c3s2)cc(OC)c1OC`?
ERb SRC1 inh: inactive; Smad3 inh: inactive; ERa SRC1 pot: inactive; ERa SRC1 inh: inactive; FAK inh: inactive

How did COc1cc(OC)nc(NC(=O)C(C)C)n1 do in these assays?
ERb SRC1 inh: inactive; Smad3 inh: inactive; ERa SRC1 pot: inactive; ERa SRC1 inh: 62; FAK inh: inactive

What do the screens show for `O=C(c1cnccn1)N1CCc2ccccc21`?
ERb SRC1 inh: 97[fluorescence artefact?]; Smad3 inh: inactive; ERa SRC1 pot: inactive; ERa SRC1 inh: 79[fluorescence artefact?]
